From PubChem BioAssay (NCI)
This is part of a sample that, as a whole, favours compounds with a hit. Of some 83,000 tested, about 20% had one in any assay.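 Note: values are percent growth. 100 is the growth of untreated cells, values between 100 and 0 indicate rising inhibition; between -100 and 0 indicates cell death.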 Values without a mark were called inactive. Active and inactive are the calls of the source. The calls were made as follows: active = growth percent below 10; inactive = the rest.

system: HL-60(TB) leukemia; experiment: NCI-60 one-dose screen, 48 h (100 = growth as untreated, 0 = no growth, -100 = all killed); details: 10 µM unless noted

SMILES | growth
c1c(-c2cc(C3CC3)[nH]n2)n[nH]c1C1CC1 | 78.4%
CCc1c2c(nc3ccc(OCc4ccc(B5OC(C)(C)C(C)(C)O5)cc4)cc13)-c1cc3c(c(=O)n1C2)COC(=O)[C@]3(O)CC | -1.71% (active)
COc1cccc(-c2nc3sccn3c2-c2ccnc(NCCNS(=O)(=O)c3cccc(F)c3)c2)c1 | -1.8% (active)
COc1ccc(-c2c(C#N)cnc(N)c2-c2nc3cc(C)c(C)cc3[nH]2)cc1 | 89.4%
COc1c2ccccc2c(OC)c2[nH]c(=O)ccc12 | 71.5%
O=C(CCc1nnc(-c2c(Cl)cccc2Cl)o1)c1nc2ccccc2[nH]1 | -33.8% (active)
CC/C(=C(\c1ccc(OCCN2CCCCCCC2)cc1)c1ccc(OC(=O)C2CCCCC2)cc1)c1ccc(Cl)cc1 | 77.8%
CCOC(=O)c1c(NC(=O)CSc2n[nH]c3nc4ccccc4n23)sc(CC)c1C | 97.9%
COc1cc(Cl)cc(-c2nn(-c3cccc(NC(=O)Nc4ccc(Cl)c(Cl)c4)c3)cc2-c2ccncc2)c1 | -5.12% (active)
Cc1ccc(-c2nc(SCC(=O)Nc3nc(-c4ccc(Cl)cc4)cs3)[nH]c(=O)c2C#N)cc1 | 111%
Fc1ccc(-c2ccnc3nc(-c4ccncc4)nn23)cc1 | 96.5%
CC1Cc2c(N(C)C)ncnc2N(C)c2ccc(Cl)cc21 (stereo unspecified) | -7.29% (active)
COc1ccc(C(=O)c2cc3c(N)c(C(=O)Nc4ccc(C)cc4)sc3nc2C)cc1 | 7.74% (active)
Clc1ccc2c(c1)C(Br)c1cc(Cl)cc(Cl)c1-2 (stereo unspecified) | 81.3%
COc1ccc(C(=O)/C=C/c2ccc(Cl)cc2)cc1S(=O)(=O)Nc1c(N)nc(SC)[nH]c1=O | 36.8%
Cc1ccc(-c2cc(-c3ccccc3)n(-c3ccccc3)n2)cc1 | 98.5%
O=S(=O)(O)c1ccc2cc(O)ccc2c1 | 100%
CS(=O)(=O)c1ccc(-c2cnc3ccc(-c4cccc(S(C)(=O)=O)c4)nn23)cc1 | 16.6%
CCC(C)[C@H](NC(=O)NC(=O)NC(=O)CI)C(=O)OC (stereo partly specified) | 71.8%
COC(=O)c1c2c(c(C)[n+]([O-])c1C)C(=O)C(NCc1ccc(F)cc1)=CC2=O | -51.5% (active)
COc1ccc(OC)c(Nc2nnc(-c3ccc(O)c(OC)c3)o2)c1 | 87.3%
COc1ccc(C(=O)NC(=O)Nc2ccc3c(c2)NC(=O)/C3=C\c2[nH]c(C)c(C(=O)O)c2C)c(F)c1 | 80.8%
CCN(CC)CCCOc1cccc2c1C(=O)c1cccc(OCCCN(CC)CC)c1C2=O | 30.3%
C/C=C(/C)C(=O)OC1C=C(CO)C(=O)C(OC(=O)/C(C)=C\C)C1C(C)C (stereo unspecified) | -32% (active)
O=C(Nc1ccc(-c2ccnc(Nc3ccc(N4CCOCC4)cc3)n2)cc1)[C@@H]1CCCN1 | 39.8%
O=C(Nc1ccccc1)c1cc(Cl)ccc1O | 29.6%
